# Assay outcomes (PubChem BioAssay)
# In the library only some 13% were active in any assay of this set; here they are far more common.
# CHOP inh – blocks CHOP induction under ER stress; AID 2732; inhibition, % at 10 µM; CHO-K1 CHOP-promoter luciferase, tunicamycin-induced, 15-18 h; 3.8% of 220,000 active;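 active means compounds that reduced the stress-induced luciferase reporter signal by more than about 70% of percent inhibition, limit read from the data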;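 further: 0% = tunicamycin plus vehicle and 100% = wells without tunicamycin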
# RAM inhibit – yeast RAM network inhibition; 1.8% of 190,000 active; S. cerevisiae dse1pr::URA3 reporter, 5-FOA growth OD615, 2 d; analog-sensitive cbk1-as2 kinase mutant strain; inhibition, % at 50 µM;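 active means inhibition above a set limit, 3 SD over mean compound inhibition, cut at about 8.4% in these data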;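 further: 0% = DMSO-only wells with no growth and 100% = 10 µM 1-NA-PP1 full growth; inhibition rescues growth on 5-FOA so higher OD means more RAM inhibition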
# Lmaj promast – Leishmania major promastigote growth inhibition. 9% of 200,000 active. Leishmania major promastigotes, resazurin fluorescence viability. inhibition, % at 10 µM; in the data active means inhibition above about 50%;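 further: promastigotes grown with compound for 44 hours at 28 °C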
# WT yeast gro inh – growth inhibition of WT yeast, mitochondrial fusion screen | mitochondrial fusion phenotypic screen, WT strain | inhibition, % at 10 µM | 2.1% of 190,000 active; in the data active means inhibition above about 58%; tested in S. cerevisiae
# * = called active by the depositor; x = not tested or not shown.
SMILES,CHOP inh,RAM inhibit,Lmaj promast,WT yeast gro inh
COc1cc(/C=C2\C(=O)N(c3ccc(NC(C)=O)cc3)N=C2c2ccccc2)ccc1O,-1,4,4,10
COc1ccc(-c2cc(C(=O)N/N=C/c3sccc3C)c3ccccc3n2)c(OC)c1,39,0,79*,20
COc1ccc2[nH]c(I)c(CCNC(C)=O)c2c1,-3,x,x,x
CCN(CCNC(=O)C1CCN(S(=O)(=O)c2c(C)noc2C)CC1)c1ccccc1,18,2,98*,2
N=C1SC(CC(=O)Nc2ccccc2[N+](=O)[O-])C(=O)N1c1ccccc1 (stereo not given),-10,x,x,x
CCOC(=O)c1ccc(N/C(=N\S(=O)(=O)c2ccccc2C)c2ccccc2)cc1,22,3,88*,6
COc1cccc(NC(=O)C(Cc2ccccc2)n2cccc2)c1 (stereo not given),11,x,x,x
O=C(O)C1=C[C@H](c2ccc(F)cc2)C[C@H](OCc2ccc(CO)cc2)O1,15,x,x,x
O=C(Nc1nncs1)c1cccnc1Cl,15,1,0,-4
N#Cc1nc(COc2ccccc2)oc1N1CCCCC1,1,0,-4,8
Cc1ccc(NC(=O)COC(=O)c2ccc3c(c2)C(=O)N(CCc2ccccc2)C3=O)c(C)c1,78*,7,-7,-7
Cc1csc(NC(=O)C(CC(C)C)NS(=O)(=O)c2ccc3c(c2)oc(=O)n3C)n1 (stereo not given),97*,1,-6,6
COc1ccc(C(C)(C)C)cc1NC(=O)c1cncc(Br)c1,56,3,-3,76*
OC(COC(c1ccc(Cl)cc1)c1ccc(Cl)cc1)CN1CCN(c2ccccn2)CC1 (stereo not given),91*,0,71*,79
COC(=O)c1ccc(-n2c(C)cc(C(=O)CCl)c2C)cc1,90*,0,101*,19
CC(NC(=O)CSc1nc2c(c(C(F)(F)F)n1)CCc1ccccc1-2)c1ccccc1 (stereo not given),38,5,36,32
CC(/C=N/NC(=O)CNc1n[nH]c(=O)[nH]c1=O)c1ccccc1 (stereo not given),9,x,x,x
Clc1ccc(SCCn2ccnc2)cc1,-3,2,-4,5
OC(COc1ccc(CN2CCCCO2)cc1)CN1CCCCC1 (stereo not given),-11,1,-2,-4
O=[N+]([O-])c1ccccc1Oc1ccc(C(F)(F)F)cn1,-6,3,3,2
COc1ccc(C(=O)N(Cc2nc(-c3ccc(C)cc3)no2)C2CCCCC2)cc1OC,6,2,10,65*
COc1ccc(N2CCN(C(=S)NC(=O)c3cccs3)CC2)c([N+](=O)[O-])c1,5,2,3,61*
Cc1ccc(-n2cc(CNCCc3ncc(C)[nH]3)c(-c3ccc(F)cc3)n2)cc1,32,0,100*,49
O=C(c1cc(Br)c(Br)s1)N1CCN(C/C=C/c2ccccc2)CC1,48,0,39,64*
CN1CCN(c2nc(-c3cccnc3)nc3ccccc23)CC1,-3,2,39,94*
SMILES,CHOP inh,RAM inhibit,Lmaj promast,WT yeast gro inh
COc1ccc(S(=O)(=O)NNC(=O)c2ccc(-n3c(C)ccc3C)cc2)cc1,13,x,x,x
O=C(NCCCN1CCOCC1)c1ccc(CSc2ccc(Cl)cc2)cc1,5,2,97*,52
CC1CCCC(NC(=O)CCNS(=O)(=O)c2ccc(Br)cc2)C1C (stereo not given),16,3,11,9
CCOc1cc(/C=N\NC(=O)c2ccc(NC(=O)CC)cc2)ccc1OC(=O)c1ccccc1,75*,6,-4,-1
CCC(=O)N1CCc2cc(S(=O)(=O)CCC(=O)Nc3ccc(C)cn3)ccc21,2,0,-4,-2
COC(=O)CSc1cc(SCC(=O)OC)c(C#N)c(SCC(=O)OC)c1,-22,1,64*,10
C/C(=N\NC(=O)c1cccc(Cl)c1)C1C(=O)c2ccccc2C1=O,2,5,97*,-7
COc1cc(NC(=O)c2cc(C3CC3)on2)c(OC)cc1Cl,84*,2,-9,-12
COc1cccc(/C(=N/O)C2CC2c2ccc(Cl)cc2)c1 (stereo not given),60,-2,-5,51
N#C/C(=N\Nc1ccc(F)cc1)C(=N)N1CCCCC1,23,0,78*,12
CCOc1ccc(-c2nnc3n2N=C(c2ccc(OC)cc2)CS3)cc1,36,5,2,-10
Oc1ccc(/C=N/n2c(-c3ccco3)csc2=Nc2cccnc2)c(O)c1,40,6,99*,16
CS(=O)(=O)Nc1ccc(C2=NN(C(=O)c3ccco3)C(c3ccccc3)C2)cc1 (stereo not given),21,2,68*,-14
COCCN(C(=S)Nc1c(C)cccc1C)C(C)c1cccs1 (stereo not given),3,0,56*,38
Cc1nc2ccc(N=NC3=C(O)CC(C)(C)CC3=O)cc2s1,-5,0,91*,-14
Cc1c(Br)c(C(F)(F)F)nn1CC(=O)NCCCn1ccnc1,-13,4,-6,-13
Oc1ccc(N=Nc2n[nH]c(-c3ccccc3)n2)cc1,-1,1,12,9
CCCN1C2CCCC1CC(NC(=S)Nc1cccc(C)c1)C2 (stereo not given),4,0,36,11
COc1ccc(CCN(C)Cc2nc(-c3cnccn3)no2)cc1OC,17,x,x,x
O=C1c2ccccc2-c2onc3ccc(NCc4ccco4)c1c23,34,8,-2,66*
Nc1nnc(CC(=O)N/N=C\c2ccc(-c3cccc(Cl)c3)o2)s1,-2,x,x,x
Cc1ccc(NC(=S)NCc2ccc3c(c2)OCO3)cc1C,5,-1,-5,61*
CCC(C)Nc1nc(N)c([N+](=O)[O-])c(Nc2ccccc2OC)n1 (stereo not given),25,x,x,x
O=C(CCCCCn1c(SCC(=O)c2ccccc2)nc2ccccc2c1=O)NCc1ccco1,0,8,2,10
CCn1c(=O)c(C(=O)NCc2ccccn2)c(O)c2ccccc21,-9,0,-4,-6
SMILES,CHOP inh,RAM inhibit,Lmaj promast,WT yeast gro inh
CCOC(=O)C1(Cc2ccccc2C(F)(F)F)CCN(C2CCN(C(C)=O)CC2)CC1,32,1,77*,3
O=C(Nc1ccccc1)c1ccccc1NC(=O)C1CCCCC1,68,2,4,-15
O=C(O)CCc1nc2cccnc2n1Cc1ccccc1,18,3,-3,-3
CC(=O)C1=C(C)NC(SCC(=O)c2ccc(Cl)c(Cl)c2)=C(C#N)C1c1ccco1 (stereo not given),x,x,78*,x
CC(=O)C1=C(C)NC(SCSc2ccccc2)=C(C#N)C1c1cccnc1 (stereo not given),5,1,100*,22
O=C(C1CCCCC1)N(Cc1ccccc1)c1ccccn1,16,1,-4,84*
Nc1nn(-c2ccccc2)nc1C(=O)OCc1ccccc1F,33,7,17,16
Cc1cc(=O)oc(C)c1C(=O)O,41,-1,-6,1
CN1/C(=C\C(=O)CN2C(=O)NC3(CCCCCC3)C2=O)C(C)(C)c2ccccc21,65,0,96*,25
